The values that follow come from PubChem BioAssay (NCI).

Molecules are shown by their SMILES. Compounds without any hit were thinned out: in the full panel of roughly 83,000, 20% have a hit.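 Values shown are percent growth following 48 h exposure of cells in 96-well plates to a single concentration of compound; below 10 was considered active.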 A number with no mark means an inactive call. The source made the active and inactive calls.

This assay deals with MDA-MB-468 breast. Briefly: NCI-60 one-dose screen, 48 h (100 = growth as untreated, 0 = no growth, -100 = all killed). As to conditions: 10 µM unless noted.

Consider `Cc1ccc(S(=O)(=O)N2CCCC2CO)cc1` (stereo not drawn), for which the growth is 86.3%.

Regarding `COc1ccc(OC2=C(C#N)C(=N)N3c4ccccc4Sc4ccccc4C3N2)cc1` (stereo not drawn), the growth was 94.5%.

Take `Cc1ccc(OC2=C(C#N)C(=N)N3C(=NN2)Sc2c(C)ccc(C)c23)cc1`: the growth was 110%.

Regarding `CC(C)/C=N/NC(N)=S`, the growth is 19.3%.

In the case of `C=C(C)[C@@H]1CC[C@]2(C(=O)NC(COC(=O)C(Cl)Cl)(COC(=O)C(Cl)Cl)COC(=O)C(Cl)Cl)CC[C@]3(C)[C@H](CC[C@@H]4[C@@]5(C)CC[C@H](OC(C)=O)C(C)(C)[C@@H]5CC[C@]43C)[C@@H]12`, the growth is 61.7%.

As for `O=C1Nc2ccccc2SC1C1SC(=S)N(Cc2ccccc2)C1=O` (stereo not drawn), the growth was 31.4%.

Regarding `O=C1C(Cl)C(c2ccccc2Cl)N1n1cnnc1` (stereo not drawn), the growth is 106%.

Turning to `Clc1ccc(-c2nnc(COc3ccc(C4=NNC(c5ccco5)C4)cc3)o2)cc1` (stereo not drawn), the growth is 9.43% (active).

As to `COc1ccc2c(c1)c(-c1nonc1-c1cn(C)c3ccc(OC)cc13)cn2C`, the growth was 29%.

As to `COC(=O)C1NC(=S)N(c2ccc(Cl)cc2)C1/C=C/c1ccccc1` (stereo not drawn), the growth is 108%.

Turning to `Cc1ccc(S(=O)(=O)N/N=C2\CCCc3ccccc32)cc1`, the growth was 95.7%.

Take `CCN(CC)CCCC(C)N=c1cc(Nc2cc(=NC(C)CCCN(CC)CC)c3cc(OC)ccc3o2)oc2ccc(OC)cc12` (stereo not drawn): the growth was -76.8% (active).

As to `O=C(O)c1ccc(-n2cc(/C=N/Nc3ccc(Cl)cc3Cl)c(-c3ccccc3)n2)cc1`, the growth was 79.7%.

As for `CCCCn1c(C)nc2cc(Nc3nc(N4CCCCC4)nc4nc[nH]c34)ccc21`, the growth was 36.1%.

As to `CC1CCN(CCCCCOc2ccc3oc4ccccc4c(=O)c3c2)CC1`, the growth is 41.6%.

As to `O=C1O[C@@H](c2ccccc2Cl)[C@@H]2c3cc4c(cc3CCN12)OCO4`, the growth was 96.2%.

Turning to `Cc1ccc(NC(=O)c2sc3nc(C)c(C(=O)c4ccccc4)cc3c2N)cc1`, the growth was 79%.

`O=C(O)c1c(=O)cccc2ssc12`: the growth is -50.5% (active).

In the case of `CCN(CC)CCCNc1nc2ccccc2c2c(=O)c3cc(Cl)ccc3sc12`, the growth was 54.5%.

In the case of `CC(=O)N1N=C(c2cccc(Nc3ccncc3)c2)CC1c1ccc2c(c1)OCO2` (stereo not drawn), the growth is 85.5%.

Turning to `COc1ccc(-c2nnc(SCC(=O)c3ccccc3)o2)cc1`, the growth is 91.5%.

On to `CNC(=O)c1cc(Oc2ccc(NC(=O)Nc3ccc(Cl)c(SC)c3)c(F)c2)ccn1`, for which the growth was 13.6%.

Turning to `c1ccc2sc(SSN3CC4CCC(CC4)C3)nc2c1`, the growth was 122%.

Take `Cc1ncn(-c2ccc(/C=N/Nc3ccnc4cc(Cl)ccc34)cc2)c1C`: the growth was -21.4% (active).

With `Cc1nc([P+](c2ccccc2)(c2ccccc2)c2ccccc2)c(Sc2sc(-c3ccccc3)nc2[P+](c2ccccc2)(c2ccccc2)c2ccccc2)o1`, the growth is -31.6% (active).

For `NS(=O)(=O)c1ccc(N2N=C(c3ccccc3)CCC2=O)cc1`, the growth is 96.3%.

With `Cc1oc2nc[nH]c(=O)c2c1C(=O)/C=C/c1ccc(Br)cc1`, the growth was -55.4% (active).

On to `N#Cc1c(-c2cccs2)c(C#N)c(=O)n(Cc2nc3ccccc3[nH]2)c1N`, for which the growth was 88.5%.

For the compound `O=c1ccn(Cc2cn(-c3c4ccccc4nc4ccccc34)nn2)c(=O)[nH]1`, the growth is -50.8% (active).

Regarding `CSc1ccc2c(c1)N(C(=O)/C(C#N)=C/c1c[nH]c3ccccc13)c1ccccc1S2`, the growth is 12%.

As to `C#C[C@]1(O)CC[C@H]2[C@@H]3CC=C4c5sc(Nc6ccc(OC)nc6)nc5CC[C@]4(C)[C@H]3CC[C@@]21C`, the growth is 17.4%.

Consider `CC[C@H](Nc1nc(C)nc(N)c1C#N)c1nc2cccc(NCc3ccc(C(=O)NO)cc3)c2c(=O)n1-c1ccccc1`, for which the growth is -37.1% (active).

Take `O=C1C=CC(=O)C2=C1CCCC2`: the growth is 61.5%.

As for `O=C1CC(c2ccccc2)Cc2nc3ccc(Cl)cc3cc21` (stereo not drawn), the growth is 10.2%.

Take `Cc1ccc(S(=O)(=O)Oc2ccc([N+](=O)[O-])cc2[N+](=O)[O-])cc1`: the growth was 107%.

As to `CCNCCNc1cc(-c2ccc(Cl)c(Cl)c2)c(C#N)c2nc3ccccc3n12`, the growth is -80.9% (active).

Regarding `O=C(N/N=C/c1cc(Cl)ccc1O)C(=O)N/N=C/c1cc(Cl)ccc1O`, the growth was 61.3%.

Regarding `COc1cc(-c2nc(SC(C)C)nc(Nc3cccc(C)c3)c2C#N)cc(OC)c1OC`, the growth is 117%.
